# Assay outcomes as filed in PubChem.
# Pf Dd2 inh = blocks growth of Plasmodium falciparum Dd2 parasites | 2.3% of 94,000 active | activity change, % at 10 µM | P. falciparum Dd2 growth, SYBR Green, 72 h; hits give low values; in the data active = activity change below about -80%; inconclusive = no clear call, values can overlap the other calls
# C diff HTS = C. difficile growth inhibition | Clostridium difficile clinical isolate growth, OD600, 24 h; hits give low values | growth activity, negative = inhibition, % at 16 µg/mL (by protocol) | 0.25% of 86,000 active | AID 1259249;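 active = mean growth activity at or below -80% and every replicate also at or below -80%; inconclusive = mean at or below -80% but some replicate above -80%; inactive = mean growth activity above -80%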;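 note: 0% = DMSO wells and -100% = levofloxacin 16 µg/mL wells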
# T cruzi growth = T. cruzi proliferation inhibition. T. cruzi beta-gal in NIH3T3, GalScreen luminescence, 90 h. 5.9% of 77,000 active. inhibition, % at 8.34 µM;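 active = mean inhibition above about 93%, with at least 55% of replicates each passing it, limit read from the data, passing the limit was not always enough; inconclusive = only one of those two conditions holds; inactive = neither condition holds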
# Active calls of the source: *; ? = inconclusive; / = no result shown. Rows were chosen to be rich in hits. Some 6.7% of all compounds tested hit in one or more screens of this group.
SMILES,Pf Dd2 inh,C diff HTS,T cruzi growth
C[C@@H]1CN([C@H](C)CO)S(=O)(=O)c2ccc(C#CCN(C)C)cc2O[C@@H]1CN(C)S(=O)(=O)c1cccc(F)c1,-33,2,/
O=C(C1CCCC1)N1CC[C@H]2[C@H](CO)Nc3ccc(-c4cccc(F)c4)cc3[C@H]21,-49,28,/
C[C@@H]1CCCCO[C@@H](CN(C)CC2CCCCC2)[C@H](C)CN([C@H](C)CO)C(=O)c2cc(NS(=O)(=O)c3ccc(Cl)cc3)ccc2O1,-75,-13,93
COc1cccc(C#Cc2ccc([C@@H]3[C@@H](CO)N(C(=O)C4CCCC4)[C@H]3C#N)cc2)c1,-83*,4,/
C[C@@H]1CN([C@@H](C)CO)C(=O)c2cc(NS(C)(=O)=O)ccc2O[C@H]1CN(C)S(=O)(=O)c1cn(C)cn1,-12,/,-37
Cc1ccccc1S(=O)(=O)N1CC(=O)N2[C@H](CO)[C@H](c3ccc(C#Cc4ccccc4)cc3)[C@@H]2C1,18,-3,/
O=C(Nc1ccc(F)cc1)N1CCCCN2[C@H](C1)[C@@H](c1ccc(-c3cccc(F)c3)cc1)[C@@H]2CO,11,50,56
COc1ccc2c3c(n(C)c2c1)[C@@H](CO)N(Cc1ccccc1OC)CC31CCN(C(=O)C2CC2)CC1,-83*,6,/
COC(=O)[C@H]1[C@H](CO)[C@H]2Cn3c(ccc(-c4ccccc4F)c3=O)[C@H]2N1Cc1ccncc1,/,1,-18
COc1cccc(C#Cc2cnc3c(c2)C(=O)N([C@H](C)CO)C[C@H](C)[C@@H](CN(C)C(=O)C2CCOCC2)O3)c1,-81*,0,/
O=C(NCC1CC1)[C@H]1[C@H](CO)[C@H]2Cn3c(ccc(C4=CCCCC4)c3=O)[C@@H]1N2,11,-3,36
C[C@@H]1CN([C@@H](C)CO)C(=O)c2cccc(NS(=O)(=O)c3ccc(Cl)cc3)c2O[C@H]1CN(C)Cc1ccc(C(=O)Nc2ccccc2N)cc1,-79,2,/
O=C(C[C@@H]1C[C@H]2c3cc(NC(=O)c4cccnc4)ccc3O[C@H]2[C@H](CO)O1)NC1CCCCC1,9,3,-30
CN1C(=O)c2cc(NC(=O)c3ccc(Cl)cc3)ccc2OC[C@H]2O[C@@H](CC(=O)O)CC[C@H]21,3,1,-21
COc1cccc(C#Cc2ccc([C@@H]3[C@@H](C#N)N(C(=O)C4CCCCC4)[C@H]3CO)cc2)c1,-91*,1,85
CCCNC(=O)C[C@@H]1CC[C@@H]2[C@H](COC[C@@H](O)CN2Cc2cccc(F)c2)O1,12,4,11
CCCNC(=O)N(C)C[C@H]1Oc2ncc(C3=CCCC3)cc2C(=O)N([C@@H](C)CO)C[C@@H]1C,7,12,/
O=C(c1ccc2c(c1)OCO2)N1CC[C@@H]2[C@@H](CO)Nc3ccc(-c4ccccc4)cc3[C@@H]21,-61,-19,94
CCCC(=O)Nc1ccc2c(c1)OC[C@@H](C)N(Cc1ccc(F)cc1)C[C@@H](C)[C@H](OC)CN(C)C2=O,-87*,3,/
O=C(Nc1cccc(F)c1)N1CCCCN2[C@@H](CO)[C@@H](c3ccc(-c4ccccc4F)cc3)[C@@H]2C1,-50,-98*,70
COc1ccc(NC(=O)N(C)C[C@H]2Oc3c(cccc3N(C)C)C(=O)N([C@@H](C)CO)C[C@@H]2C)cc1,-6,2,50
CC(C)CC#Cc1ccc2c(c1)O[C@@H](CN(C)C(=O)c1ccccc1)[C@H](C)CN([C@H](C)CO)S2(=O)=O,-75,22,/
C[C@@H]1CN([C@@H](C)CO)C(=O)Cc2cc(NC(=O)CCN3CCOCC3)ccc2O[C@@H]1CN(C)Cc1ccc(C(F)(F)F)cc1,-33,-17,12
Cc1ccc(-c2ccc3c(c2)O[C@@H](CN(C)Cc2ccc(F)cc2)[C@@H](C)CN([C@H](C)CO)S3(=O)=O)cc1,-69,8,92
C[C@@H]1CCCCO[C@@H](CN(C)Cc2ccccc2)[C@@H](C)CN([C@H](C)CO)C(=O)c2cc(NC(=O)CCCCCC(=O)Nc3ccccc3N)ccc2O1,-84*,-8,/
C[C@H](CO)N1C[C@H](C)[C@H](CN(C)C(=O)Nc2ccccc2)OCCCC[C@H](C)Oc2ccc(NC(=O)C3CCCCC3)cc2C1=O,1,2,31
